Most compounds without a hit are left out; they make up all but 4% or so of the library.
esBAF inh: Bmi1 luciferase reporter increase in mESCs, primary screen, esBAF inhibitor project, mouse ES cells, Bmi1 luciferase knock-in, single point. 24 h; 100% = twice the neutral-well signal. reporter increase, % at 12.5 µM. 2% of 350,000 active; in the data active means activation above about 40%; inconclusive means no clear call, values can overlap the other calls;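 further: a rise in the Bmi1 reporter signal indicates esBAF inhibition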
PAX8 reporter: inhibitors of PAX8-driven TPO luciferase reporter, primary screen, RMG-I cells, single concentration; inhibition, % at 12.6 µM; AID 652154, 2013; 1.2% of 360,000 active; SteadyGlo, 24 h;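 active means mean replicate inhibition at least 60% with every replicate also reaching 60%; inconclusive means only one of the two criteria is met; inactive means mean below 60% and not all replicates reaching 60%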;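 further: luciferase light reporting Pax8 driven TPO promoter activity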
MITF TRPM1 inh: inhibitors of MITF-dependent TRPM1 promoter reporter, primary screen, cell-based, SK-MEL-5, single point, luciferase; SK-MEL-5 TRPM1 promoter luciferase, 24 h; inhibition, % at 12.5 µM; 0.83% of 330,000 active; AID 488899, 2010;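 active means mean inhibition across replicates of 60% or more, whatever share of single replicates reaches that level; inconclusive means some that reach 60%, reason not given; inactive means mean inhibition across replicates below 60%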
MITF act: activators of MITF-driven TRPM1 promoter reporter, primary screen, cell-based, SK-MEL-5, luciferase, single point; SK-MEL-5 TRPM1-promoter luciferase, 24 h; % of positive control, neutral wells = 0; activation, % at 12.5 µM; 0.75% of 300,000 active; AID 588334, 2011;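 active means mean activation of at least 80% with every replicate also reaching 80%; inconclusive means mean reaches 80% but some replicate falls short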
Wnt act: Wnt/beta-catenin pathway activators, primary screen, cell-based, plate reader, single point; AID 743398, 2014; 1.2% of 300,000 active; activation, % at 9.35 µM; Wnt/beta-catenin reporter cell assay, activator; in the data active means activation above about 30%, passing the limit was not always enough; inconclusive means no clear call, values can overlap the other calls
EWS-Fli block: EWS/Fli-driven NR0B1 reporter inhibitors, primary screen, A673 cells, NR0B1 luciferase, luminescence, MLPCN library; viability-normalised; inhibition, % at 12.6 µM; 0.67% of 350,000 active; AID 651661, 2012;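 active means mean inhibition of at least 50% after viability correction, with every replicate also passing that limit; inconclusive means mean reaches 50% but only one of two replicates passes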;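 further: firefly luciferase signal divided by Alamar Blue viability fluorescence both relative to DMSO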
Large screens that a line does not name were inactive.

C[C@@H]1CCCCO[C@H](CN(C)Cc2ccc(C(F)(F)F)cc2)[C@H](C)CN([C@@H](C)CO)C(=O)c2cc(NC(=O)CCC(F)(F)F)ccc2O1	none (no result: MITF TRPM1 inh, MITF act, Wnt act)
C[C@@H]1CN([C@@H](C)CO)C(=O)c2cccc(NC(=O)c3ccncc3)c2O[C@H]1CN(C)C	none (no result: MITF TRPM1 inh, MITF act, Wnt act)
COc1cccc(C#Cc2ccc([C@H]3[C@@H](CO)N(C(=O)C4CCCC4)[C@H]3C#N)cc2)c1	PAX8 reporter 82 (no result: esBAF inh, MITF TRPM1 inh, MITF act, Wnt act)
Oc1ccc(C[C@H]2CNC(=S)N2CC2CCCN2C[C@H](Cc2ccccc2)N2C[C@H](Cc3ccc(O)cc3)N(CC3CCCCC3)C2=S)cc1 (stereo partly drawn)	PAX8 reporter 77.0 (no result: MITF TRPM1 inh, MITF act)
O=C(Cc1ccccc1)Nc1nc2ccccc2s1	esBAF inh 49.9, MITF act inconclusive (no result: PAX8 reporter, EWS-Fli block)
O=C(CC1CCCCC1)NCc1ccccc1Cl	esBAF inh 53
Fc1cccc2sc(Nc3nc4ccccc4s3)nc12	esBAF inh inconclusive, Wnt act 36 (no result: EWS-Fli block)
Cc1ccc(CNC(=O)C2CC(c3cc(C(F)(F)F)cc(C(F)(F)F)c3)=NO2)o1 (stereo not drawn)	EWS-Fli block 54
O=[N+]([O-])c1ccccc1OCc1nc(-c2cccs2)no1	MITF act 119 (no result: esBAF inh)
C[C@@H]1CCCCO[C@H](CN(C)S(=O)(=O)c2cccs2)[C@H](C)CN([C@@H](C)CO)C(=O)c2cc(NC(=O)CCC(F)(F)F)ccc2O1	PAX8 reporter 110 (no result: MITF TRPM1 inh, MITF act, Wnt act)
COc1ccc(CN(C)C[C@H]2OCCCC[C@H](C)Oc3ccc(NC(=O)Nc4cccc5ccccc45)cc3C(=O)N([C@@H](C)CO)C[C@H]2C)cc1	none (no result: MITF TRPM1 inh, MITF act, Wnt act)
C[C@H](CO)N1C[C@H](C)[C@@H](CN(C)C(=O)C2CCCCC2)Oc2cc(C3=CCCCC3)ccc2S1(=O)=O	none (no result: PAX8 reporter, MITF TRPM1 inh, MITF act, Wnt act)
O=c1cc(C(Cl)(Cl)Cl)oc2c1ccc1ccccc12	PAX8 reporter 98, MITF TRPM1 inh 69 (no result: EWS-Fli block)
C[C@H](CO)N1C[C@H](C)[C@@H](CN(C)C(=O)c2ccncc2)Oc2ncc(C#CC3CC3)cc2C1=O	none (no result: esBAF inh, PAX8 reporter, MITF TRPM1 inh, MITF act, Wnt act)
CCN(CC)C(=O)C1CCN(Cc2cn(C)nc2-c2ccc(Oc3ccccc3)cc2)CC1	Wnt act 54 (no result: esBAF inh)
CC(=O)Nc1ccc(N=Nc2ccccc2)cc1[N+](=O)[O-]	esBAF inh 56.4 (no result: MITF TRPM1 inh, MITF act)
Nn1c(-c2cccs2)nc2sc3c(c2c1=O)CCCC3	none (no result: PAX8 reporter, Wnt act, EWS-Fli block)
C[C@H](CO)N1C[C@H](C)[C@@H](CN(C)C(=O)NC2CCCCC2)OCCCC[C@H](C)Oc2ccc(NC(=O)Nc3cccc4ccccc34)cc2C1=O	none (no result: MITF TRPM1 inh, MITF act, Wnt act)
CCOC(=O)c1sc(NC(=O)c2cc3ccccc3o2)nc1C	EWS-Fli block 87 (no result: esBAF inh)
COc1cccc(NC(=O)c2cc3ccccc3oc2=O)c1	none (no result: MITF act)
CCOC(=O)Cc1csc(NC(=O)Cc2ccccc2)n1	none (no result: esBAF inh)
O=C(/C=C/c1cccs1)Nc1cccc(NC(=O)/C=C/c2cccs2)n1	esBAF inh inconclusive
O=S(=O)(N[C@H]1CC[C@@H](CCn2cc(-c3ccccc3F)nn2)O[C@@H]1CO)c1ccc(F)cc1	none (no result: esBAF inh, MITF TRPM1 inh, MITF act, Wnt act)
O=C(Cc1c(Cl)cccc1Cl)OCc1ccccn1	esBAF inh 49, MITF act inconclusive
Cc1ccc2nc(NC(=O)Cc3cccs3)sc2c1	none (no result: PAX8 reporter, Wnt act, EWS-Fli block)
COc1ccc(CNC(=O)N(C)C[C@@H]2OCc3ccccc3-c3c(n(C)c4ccccc34)C(=O)N([C@H](C)CO)C[C@@H]2C)cc1	esBAF inh 46 (no result: MITF TRPM1 inh, MITF act, Wnt act)
CCCC#Cc1ccc([C@@H]2[C@@H](CO)N3CCCCN(S(=O)(=O)c4ccccc4F)C[C@@H]23)cc1	none (no result: MITF TRPM1 inh, MITF act, Wnt act)
O=C(COC(=O)C1CCC1)c1c[nH]c2ccccc12	none
O=C(Nc1ccc(F)c(Cl)c1)c1ccc2c(c1)OCO2	esBAF inh 55.5 (no result: MITF act)
O=C(N/N=C/c1ccc(Cl)cc1Cl)Nc1ccccc1	none (no result: PAX8 reporter, Wnt act, EWS-Fli block)
N#Cc1cc2c(nc1SCC1COc3ccccc3O1)CCC2 (stereo not drawn)	MITF act 111 (no result: esBAF inh, PAX8 reporter, Wnt act, EWS-Fli block)
COc1ccc(-n2nnc3c(=O)n(CC(=O)N4CCCc5ccccc54)cnc32)cc1	none (no result: MITF TRPM1 inh, MITF act)
O=C(Nc1ccc(F)cc1F)Nc1sccc1-c1nc2ccccc2s1	none (no result: MITF act)
Cc1ccccc1NC(=O)c1ccc(CSc2ncccn2)cc1	esBAF inh 46 (no result: PAX8 reporter)
C[C@@H]1CCCCO[C@@H](CN(C)C)[C@H](C)CN([C@H](C)CO)C(=O)c2cc(NC(=O)Nc3ccc(F)cc3)ccc2O1	none (no result: MITF TRPM1 inh, MITF act, Wnt act)
C[C@@H]1CN([C@H](C)CO)C(=O)c2cc(-c3ccc(F)cc3)cnc2O[C@@H]1CN(C)CC1CCCC1	none (no result: PAX8 reporter, MITF TRPM1 inh, MITF act, Wnt act)
C[C@@H]1CN([C@@H](C)CO)C(=O)c2cc(NS(=O)(=O)c3ccc(F)cc3)ccc2O[C@@H](C)CCCCO[C@H]1CN(C)C(=O)Nc1ccc(F)cc1	none (no result: MITF TRPM1 inh, MITF act, Wnt act)
C[C@@H]1CN([C@@H](C)CO)C(=O)c2cc(NC(=O)Nc3cccc4ccccc34)ccc2O[C@@H](C)CCCCO[C@H]1CN(C)CC1CCCCC1	EWS-Fli block 91 (no result: MITF TRPM1 inh, MITF act, Wnt act)
CC(NC(=O)Cn1ncc(Cl)c(Cl)c1=O)C12CC3CC(CC(C3)C1)C2 (stereo not drawn)	MITF TRPM1 inh 108 (no result: esBAF inh, PAX8 reporter, Wnt act, EWS-Fli block)
c1ccc2c(Nc3nc4c(s3)CCCC4)cccc2c1	Wnt act 35 (no result: MITF act, EWS-Fli block)
COc1cc(CN2CC3(CCN(S(=O)(=O)c4cn(C)cn4)CC3)c3c(n(C)c4cc(OC)ccc34)[C@@H]2CO)cc(OC)c1	none (no result: esBAF inh, MITF TRPM1 inh, MITF act, Wnt act)
O=C(N/N=C/c1ccccc1)c1cc(-c2ccc3c(c2)OCO3)n[nH]1	esBAF inh 49
CSc1ccccc1NC(=O)c1cc(C)on1	none (no result: PAX8 reporter, Wnt act, EWS-Fli block)
O=C(CSc1ccc(F)cc1)Nc1ccc(C2SCCS2)cc1	esBAF inh 45 (no result: MITF act)
Cc1ccccc1-c1cc(=O)c2ccccc2o1	none
COc1ccc(NCc2nc3ccccc3n2C)cc1	none (no result: MITF act)
C=CC[C@H](CC(=O)N(CCO)Cc1ccccc1)C(=O)N[C@H](COC(=O)[C@@H](CC=C)Cc1ccc(F)cc1)Cc1ccccc1	PAX8 reporter 80.0
Cc1cccc(C(=O)Nc2ccc(C(=O)N/N=C/c3ccc4c(c3)OCO4)cc2)c1	none
Cc1ccc(N=Nc2c(C)[nH]n(C(N)=S)c2=O)cc1	esBAF inh 57
COc1ccc(/C=N/NC(=O)c2cccnc2)cc1CN1CCN(c2ccc(F)cc2)CC1	none
Cc1cc2nc(C3CCCN(C(=O)NCc4ccccc4)C3)[nH]c2cc1C (stereo not drawn)	Wnt act 46 (no result: EWS-Fli block)
Cc1[nH]n(C(N)=S)c(=O)c1N=Nc1cc(C(F)(F)F)ccc1Cl	none
O=C(c1cc(-c2ccc(Cl)cc2Cl)on1)N1CCOCC1	none (no result: PAX8 reporter)
COc1ccc(CN(C)C[C@@H]2OCCCC[C@@H](C)Oc3ccc(NC(=O)Nc4cccc5ccccc45)cc3C(=O)N([C@@H](C)CO)C[C@H]2C)cc1	EWS-Fli block 64 (no result: MITF TRPM1 inh, MITF act, Wnt act)
COc1ccccc1C(NC(C)=O)c1cc(Cl)c2cccnc2c1O (stereo not drawn)	none
C[C@H]1CCCCO[C@H](CN(C)C(=O)c2ccccc2)[C@@H](C)CN([C@@H](C)CO)C(=O)c2cc(NC(=O)CCC(F)(F)F)ccc2O1	none (no result: MITF TRPM1 inh, MITF act, Wnt act)

From PubChem
